Active and inactive are the calls of the source.
Target: Luciferin 4-monooxygenase (Photinus pyralis) (UniProt P08659)
Assay: inhibition of purified Photinus pyralis luciferase – biochemical, luminescence, purified enzyme, 2006 set, primary screen (AID 1141);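 further: cell-free assay with purified firefly luciferase at 100 ng per well in PBS; test concentration not given here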
Conditions: purified firefly luciferase, SteadyGlo luminescence, 30 min; higher = more signal, called active from +8 up or from −8 down

Luciferin 4-monooxygenase (Photinus pyralis), sequence (P08659 whole entry, looked up): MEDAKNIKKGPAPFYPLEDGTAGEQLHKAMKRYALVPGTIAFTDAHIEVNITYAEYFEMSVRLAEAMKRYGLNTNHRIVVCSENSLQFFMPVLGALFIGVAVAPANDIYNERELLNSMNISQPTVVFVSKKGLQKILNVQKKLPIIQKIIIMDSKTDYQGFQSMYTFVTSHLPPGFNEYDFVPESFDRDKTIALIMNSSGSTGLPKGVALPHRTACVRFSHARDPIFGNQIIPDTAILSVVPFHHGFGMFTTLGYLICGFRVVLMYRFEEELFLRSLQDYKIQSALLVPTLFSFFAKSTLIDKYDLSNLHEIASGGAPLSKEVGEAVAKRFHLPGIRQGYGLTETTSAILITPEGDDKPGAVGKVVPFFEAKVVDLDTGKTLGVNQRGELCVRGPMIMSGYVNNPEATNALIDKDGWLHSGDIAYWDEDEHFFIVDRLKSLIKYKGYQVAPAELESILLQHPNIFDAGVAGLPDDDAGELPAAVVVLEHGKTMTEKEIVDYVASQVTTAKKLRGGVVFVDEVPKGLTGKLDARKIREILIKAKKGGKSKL

| Compound | z-score |
| --- | --- |
| COc1ccc(C#Cc2ccc3c(c2)[C@]2(C(=O)N3)[C@H](C(=O)Nc3nc4ccccc4s3)[C@H]3C(=O)O[C@H](c4ccccc4)[C@H](c4ccccc4)N3[C@@H]2c2ccc(O)cc2)cc1 | 0.0616 (inactive) |
| C=C(CC1([C@@H](NP(=O)(c2ccccc2)c2ccccc2)[C@H]2C[C@@H]2CCCC)CC1)c1ccccc1 | 2.82 (inactive) |
| C=CCN1C(=O)[C@@]2(CC=C)N=C(c3ccc(OCCCO)cc3)O[C@H]2c2ccccc21 | -9.06 (active) |
| CCCC[C@@H]1C[C@H]1[C@@H](NC(=O)c1ccco1)c1ccc(-c2ccccc2)cc1 | 1.01 (inactive) |
| C=C(C)[C@@H]1CC=C(C(O)C2C=CC3C(=O)N(C)C(=O)C3N2Nc2ccccc2)CC1 (stereo partly specified) | 0.485 (inactive) |
| O=C1C2C=CC(C(O)Cc3ccccc3)N(n3cnnc3)C2C(=O)N1Cc1ccccc1 (stereo unspecified) | 0.921 (inactive) |
| C=C(COC)/C(=C/C[C@@H](OC(C)=O)c1ccc(OCCO)cc1)c1cnc2ccccc2c1 | -0.846 (inactive) |
| COCCOC(=O)N1C(=O)[C@@]2(c3cc(C#CCNC(N)=O)ccc31)[C@H](C(=O)N1CCN(c3ncccn3)CC1)[C@H]1C(=O)O[C@H](c3ccccc3)[C@H](c3ccccc3)N1[C@@H]2c1ccc(OCCO)cc1 | -1.47 (inactive) |
| C=CCOC(=O)[C@@H]1[C@H]2C(=O)O[C@H](c3ccccc3)[C@H](c3ccccc3)N2[C@H](c2ccc(OCCOC(=O)[C@@H]3C[C@@H]4C(=O)NCC(=O)N4[C@@H]3c3ccc(O)cc3)cc2)[C@@]12C(=O)Nc1ccc(I)cc12 | 0.401 (inactive) |
| CC#CC(=O)Oc1ccccc1C=CC(=O)OCC | 1.51 (inactive) |
| CCCC[C@@H]1C[C@H]1[C@@H](NC(=O)c1ccco1)c1ccccc1C(F)(F)F | 1.8 (inactive) |

Test system: Wnt5a (protein binding on small-molecule microarray)
Assay: small molecules binding Wnt5a protein – biophysical, small-molecule microarray, 635/667 nm fluorescence, primary screen (AID 1142);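 further: fluorescence read at 667 nm with signal to noise per printed feature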
Conditions: 635 nm fluorescence, higher = more signal

| Compound | composite z-score |
| --- | --- |
| COCCOC(=O)N1C(=O)[C@@]2(c3ccccc31)[C@H](c1ccc(O)cc1)N1[C@H](c3ccccc3)[C@H](c3ccccc3)OC(=O)[C@H]1[C@@H]2C(=O)Nc1nc2ccccc2s1 | 0.243 |
| C=CCOC(=O)[C@H]1[C@@H]2C(=O)O[C@@H](c3ccccc3)[C@@H](c3ccccc3)N2[C@@H](c2ccc(OCCOC(=O)[C@H]3C[C@H]4C(=O)N[C@@H](CCCCN(C)C)C(=O)N4[C@H]3c3ccc(O)cc3)cc2)[C@]12C(=O)Nc1ccc(I)cc12 | 0.0259 |
| NC(=O)[C@@H]1[C@H]2C(=O)O[C@H](c3ccccc3)[C@H](c3ccccc3)N2[C@H](c2ccc(O)cc2)[C@@]12C(=O)Nc1ccccc12 | -0.766 |
| CC(C)C[C@@H]1NC(=O)[C@H](C(C)C)NC(=O)[C@@]23C(=O)N[C@@H](Cc4ccccc4)C2[C@H](C)[C@@]2(C)O[C@H]2C3/C=C/CC/C=C/CNC1=O (stereo partly specified) | 0.513 |
| COC(=O)C(CC#Cc1ccc2c(c1)[C@]1(C(=O)N2)[C@H](c2ccc(OCCO)cc2)N2[C@H](c3ccccc3)[C@H](c3ccccc3)OC(=O)[C@H]2[C@@H]1C(=O)Nc1nc2ccccc2s1)C(=O)OC | 0.35 |
| O=C1NC(=O)C2C1C=CC(C(O)c1cc(C(F)(F)F)cc(C(F)(F)F)c1)N2Nc1ccccn1 (stereo unspecified) | -0.102 |
| Cc1ccc(S[C@]2(C(=O)NCCCN(C)C)CC(=O)N(Cc3cc(C(F)(F)F)cc(C(F)(F)F)c3)[C@@H]2c2ccc(CO)cc2I)cc1 | -0.116 |
| C=C(C(=O)CC[C@@H](OC(=O)c1cccnc1)c1ccccc1OCCO)C(C)C | -0.0008 |
| COc1cc(NN2C(C(O)c3ccco3)C=CC3C(=O)N(c4ccccc4)C(=O)C32)cc(OC)c1OC (stereo unspecified) | -0.286 |
| COC(=O)[C@@]1(Cc2ccc(OC)cc2)[C@H]2c3cc(C(=O)N(C)C)n(CCc4ccccn4)c3C[C@H]2CN1C(=O)c1ccccc1 | 1.19 |
| O=C(NC1CC1)[C@@H]1c2ccccc2C(=O)N(Cc2ccccc2Cl)[C@H]1c1ccc(CO)cc1 | 0.201 |
| COC(=O)[C@@]1(Cc2ccc(F)cc2)[C@H]2c3cc(C(=O)N(C)C)n(Cc4ccccc4)c3C[C@H]2CN1C(=O)c1ccccc1 | 0.198 |
| O=C1C2C=CC(C(O)CCc3ccccc3)N(Nc3ccccc3F)C2C(=O)N1c1ccccc1 (stereo unspecified) | 0.43 |
| C=C[C@H](CO[Si](CC)(CC)CC)N(Cc1ccc(OC(C)=O)c(OC)c1)S(=O)(=O)c1ccc(Br)cc1 | 0.157 |
| O=C1O[C@@H](c2ccccc2)[C@@H](c2ccccc2)N2[C@@H](c3ccccc3OCCO)[C@]3(C(=O)Nc4ccc(C#CC5=CCCCC5)cc43)[C@@H](C(=O)N3CCCCCCC3)[C@H]12 | 2.24 |

Reference: PubChem BioAssay
